The values that follow come from the supplement of paper PMC9262897, “Low-cost anti-mycobacterial drug discovery using engineered E. coli” (Nature Communications, 2022).

Structures can show the parent of a compound that is named as a salt. ± gives the standard deviation of the averaged measurements.

This assay relates to E. coli TESEC Alr+ wild-type control. Briefly: growth (OD600 after 10 h); higher = more growth (less inhibition). As to conditions: compound 0.1 mM; raw OD600 reference: median of DMSO wells 0.49, cell-free background 0.052. As to the method: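 TESEC Mtb Alr E. coli (ΔaraC ΔtolC ΔentC Δalr ΔdadX, arabinose-inducible Mtb Alr) or the Alr+ wild-type control strain, grown in defined M9-fructose medium without D-alanine in 96-well plates with Prestwick library compounds at 0.1 mM and 1% DMSO. Low Alr induction is 0.1 µM arabinose and high induction is 10 mM arabinose.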
In turn, `C#CCN(C)[C@H](C)Cc1ccccc1` [Selegiline hydrochloride] returned a growth of 0.441 ± 0.043.

With `C=C(C)[C@@H]1[C@H]2OC(=O)[C@@H]1[C@]1(O)C[C@H]3O[C@]34C(=O)O[C@H]2[C@]14C` [Picrotoxinin], the growth came out at 0.479 ± 0.082.

As for `CCC(=O)O[C@H]1CC[C@H]2[C@@H]3CCC4=CC(=O)CC[C@]4(C)[C@H]3CC[C@]12C` [Testosterone propionate], the growth was determined as 0.351 ± 0.039.

As for `C[C@@H]1CN([C@H]2CC[C@](C#N)(c3ccc(F)cc3)CC2)CC[C@]1(C(=O)O)c1ccccc1` [Levocabastine hydrochloride], the growth came out at 0.49 ± 0.026.

For `CCC(COC(=O)c1cc(OC)c(OC)c(OC)c1)(c1ccccc1)N(C)C` (stereo not given) [Trimebutine], the growth came to 0.255 ± 0.018.

On to `C[C@]12CCC(=O)C=C1C=C[C@@H]1[C@@H]2CC[C@@]2(C)[C@H]1CC[C@@]2(O)CCC(=O)O` [Canrenoic acid potassium salt], for which the growth turned out to be 0.502 ± 0.031.

`CC(O)(CS(=O)(=O)c1ccc(F)cc1)C(=O)Nc1ccc(C#N)c(C(F)(F)F)c1` (stereo not given) [Bicalutamide]: the growth came to 0.3777 ± 0.0027.

Take `CC(Cc1ccccc1)NCCC(c1ccccc1)c1ccccc1` (stereo not given) [Prenylamine lactate]: the growth came to 0.0478 ± 0.00061.

In the case of `COc1cc2c(c(OC)c1OC)-c1ccc(OC)c(=O)cc1[C@@H](NC(C)=O)CC2` [Colchicine], the growth was 0.6712 ± 0.00062.

For the compound `CC(C)N(CCC(C(N)=O)(c1ccccc1)c1ccccn1)C(C)C` (stereo not given) [Disopyramide], the growth is 0.543 ± 0.056.

Regarding `CN1C[C@H](CNC(=O)OCc2ccccc2)C[C@@H]2c3cccc4c3c(cn4C)C[C@H]21` [Metergoline], the growth amounted to 0.04927 ± 5.8e-05.

With `CCNCC(O)c1cccc(O)c1` (stereo not given) [Etilefrine hydrochloride], the growth was found to be 0.446 ± 0.011.

`NCCCNCCSP(=O)(O)O` [Amifostine] displayed a growth of 0.627 ± 0.013.

Regarding `O=[N+]([O-])O[C@@H]1CO[C@H]2[C@@H]1OC[C@@H]2O` [Isosorbide mononitrate], the growth is 0.548 ± 0.053.

Compound `CCC1(c2ccc(N)cc2)CCC(=O)NC1=O` (stereo not given) [Glutethimide, para-amino] came in with a growth of 0.445 ± 0.022.

Turning to `C[C@@H]1O[C@@H](O[C@@H]2C=C3CC[C@@H]4[C@H](CC[C@]5(C)[C@@H](c6ccc(=O)oc6)CC[C@]45O)[C@@]3(C)CC2)[C@H](O)[C@H](O)[C@H]1O` [Proscillaridin A], the growth was found to be 0.626 ± 0.018.

As for `C[C@]12CCC(=O)C=C1CC[C@@H]1[C@@H]2C(=O)C[C@]2(C)C(=O)CC[C@@H]12` [Adrenosterone], the growth is 0.533 ± 0.083.

For the compound `NCC(O)c1ccc(O)cc1` (racemic) [(+,-)-Octopamine hydrochloride], the growth is 0.584 ± 0.08.

Compound `C[C@@H]1CC[C@H]2[C@@H](C)C(=O)O[C@@H]3O[C@@]4(C)CC[C@@H]1[C@]32OO4` [Artemisinin] came in with a growth of 0.33 ± 0.0069.

`C[N+]1(C)[C@@H]2CC[C@H]1C[C@@H](OC(=O)C(CO)c1ccccc1)C2` (stereo not given in full) [Methylatropine nitrate]: the growth amounted to 0.707 ± 0.049.

In turn, `O=C(CCCN1CCC(n2c(=O)[nH]c3ccccc32)CC1)c1ccc(F)cc1` [Benperidol] had a growth of 0.407 ± 0.02.

`O=P1(NCCCl)OCCCN1CCCl` (stereo not given) [Ifosfamide] showed a growth of 0.517 ± 0.077.

As for `Cc1cc(C(C#N)c2ccc(Cl)cc2)c(Cl)cc1NC(=O)c1cc(I)cc(I)c1O` (stereo not given) [Closantel], the growth was determined as 0.128 ± 0.012.

`CN1CCC2(C)c3cc(O)ccc3N(C)C12` (single isomer, unassigned; (-)) [(-)-Eseroline fumarate salt] displayed a growth of 0.577 ± 0.095.

`C[N+](C)(C)CCCCCCCCCC[N+](C)(C)C` [Decamethonium bromide] had a growth of 0.417 ± 0.017.

For `CN1[C@@H]2CC[C@H]1C[C@@H](OC(=O)C(CO)c1ccccc1)C2` (stereo not given in full) [Atropine sulfate monohydrate], the growth worked out at 0.418 ± 0.017.

For the compound `CC(=O)[C@H]1CC[C@H]2[C@@H]3CC[C@H]4C[C@H](O)CC[C@]4(C)[C@H]3C(=O)C[C@]12C` [Alfaxalone], the growth amounted to 0.3925 ± 0.0021.

In turn, `CC(=O)OC1CN2CCC1CC2` (stereo not given) [Aceclidine Hydrochloride] displayed a growth of 0.459 ± 0.015.

In the case of `C#C[C@]1(O)CC[C@H]2[C@@H]3CCC4=CC(=O)CC[C@]4(C)[C@H]3CC[C@@]21C` [Ethisterone], the growth was found to be 0.48 ± 0.055.

Take `NCC1(CC(=O)O)CCCCC1` [Gabapentin]: the growth was found to be 0.565 ± 0.076.

`N[C@@H]1C[C@H]1c1ccccc1` [Tranylcypromine hydrochloride] returned a growth of 0.529 ± 0.055.

For `CC(C)C[C@H]1C(=O)N2CCC[C@H]2[C@]2(O)O[C@](NC(=O)[C@@H]3C=C4c5cccc6[nH]c(Br)c(c56)C[C@H]4N(C)C3)(C(C)C)C(=O)N12` [Bromocryptine mesylate], the growth turned out to be 0.511 ± 0.046.

Compound `COc1ccc(CCN2CCC(Nc3nc4ccccc4n3Cc3ccc(F)cc3)CC2)cc1` [Astemizole] returned a growth of 0.0478 ± 0.00075.

Turning to `C[CH2][Hg][S]c1ccccc1C(=O)[O-].[Na+]` [Thimerosal], the growth was 0.216 ± 0.1.

With `CN[C@@H]1[C@@H](O)[C@@H](O[C@@H]2[C@@H](O)[C@H](O[C@H]3O[C@H](CN)CC[C@H]3N)[C@@H](N)C[C@H]2N)OC[C@]1(C)O.CN[C@@H]1[C@@H](O)[C@@H](O[C@@H]2[C@@H](O)[C@H](O[C@H]3O[C@H]([C@@H](C)N)CC[C@H]3N)[C@@H](N)C[C@H]2N)OC[C@]1(C)O.CN[C@@H]1[C@@H](O)[C@@H](O[C@@H]2[C@@H](O)[C@H](O[C@H]3O[C@H]([C@@H](C)NC)CC[C@H]3N)[C@@H](N)C[C@H]2N)OC[C@]1(C)O` [Gentamicine sulfate], the growth was 0.0643 ± 0.0096.

Compound `CC1C=CC=CCCC=CC=CC=CC=CC(OC2OC(C)C(O)C(N)C2O)CC2OC(O)(CC(O)C(O)CCC(O)CC(O)CC(O)CC(=O)OC(C)C(C)C1O)CC(O)C2C(=O)O` (stereo not given) [Nystatine] displayed a growth of 0.471 ± 0.021.

In the case of `C[C@@]12N[C@@H](Cc3ccccc31)c1ccccc12` [(-)-MK 801 hydrogen maleate], the growth turned out to be 0.564 ± 0.017.

`CC[N+]1(C)CCCC(OC(=O)C(O)(c2ccccc2)c2ccccc2)C1` (stereo not given) [Pipenzolate bromide]: the growth is 0.424 ± 0.016.

In turn, `CC(C)(C)NCC(O)c1cc(Cl)c(N)c(Cl)c1` (stereo not given) [Clenbuterol hydrochloride] showed a growth of 0.605 ± 0.12.

For the compound `C=C1C[C@@H]2[C@H](CC[C@]3(C)C(=O)CC[C@@H]23)[C@@]2(C)C=CC(=O)C=C12` [Exemestane], the growth was determined as 0.322 ± 0.0079.
